# Screening data as filed in PubChem.
# YB-1 expr inh: YB-1 expression inhibition; delta delta Cp (YB-1 minus CDIP) (no concentration beside the values); 30,000 compounds, 0.37% hits; AID 434959; U2OS, qRT-PCR YB-1 vs CDIP delta delta Cp, 16 h; hits give high values; zero = DMSO, each unit about twofold;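 active means delta delta Cp rounded down to an integer at or above 3, about 3 SD of DMSO wells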;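 further: higher means less YB-1 transcript or more CDIP transcript relative to DMSO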
# ROS inducer: cancer cell ROS induction | U2OS ROS induction, H2DCF-DA fluorescence | ROS induction (% of piperlongumine), % at 10 µM | 46,000 compounds, 2% hits | AID 624156; in the data active means ROS induction above about 79%, passing the limit was not always enough;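 further: 0% = DMSO vehicle median and 100% = reference compound median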
# Active calls of the source: *; / = not tested or not shown. Sampled rows, rich in hits. Any-hit rate of the full collection: about 2.3%.
SMILES,YB-1 expr inh,ROS inducer
C=CCNC(=O)[C@@H]1[C@H]2C(=O)O[C@H](c3ccccc3)[C@H](c3ccccc3)N2[C@H](c2ccc(O)cc2)[C@@]12C(=O)Nc1ccc(C#CC3(O)CCCCCC3)cc12,-0.293,4.2
CCOC(=O)c1c(/N=C/c2c(O)n(C)c3ccccc23)sc(C)c1C,/,17.9
C[C@H](CO)N1C[C@H](C)[C@@H](CN(C)Cc2ccc(-c3ccccc3)cc2)Oc2c(NC(=O)CCCCCC(=O)Nc3ccccc3N)cccc2C1=O,-0.198,117.0*
Cc1sc2nc(SCCC(C)C)nc(N)c2c1C,/,0.2
COc1ccc(S(=O)(=O)N(C)C[C@@H]2Oc3ccc(NC(=O)Nc4ccccc4)cc3CC(=O)N([C@@H](C)CO)C[C@@H]2C)cc1,0.34,111.5*
CCOC(=O)c1cnc2ccc(OCC)cc2c1N(C)Cc1ccccc1,-0.193,139.4*
COCCOC(=O)N1C(=O)[C@@]2(c3cc(C#CC4=CCCCC4)ccc31)[C@H](c1ccccc1OCCO)N1[C@H](c3ccccc3)[C@H](c3ccccc3)OC(=O)[C@H]1[C@@H]2C(=O)NC[C@H](O)c1ccccc1,-0.213,143.6*
CCCN(CCC)S(=O)(=O)c1ccc(C(=O)Nc2cccc(SC)c2)cc1,0.16,-2.9
COc1ccc(NC(=O)COc2ccc3ccccc3c2Br)c([N+](=O)[O-])c1,/,-3.6
COc1cc(CN(C)Cc2cccc3ccccc23)c([N+](=O)[O-])cc1OC,/,133.4*
Cc1cc2c(cc1S(=O)(=O)NCC1CCCO1)OCC(=O)N2 (configuration not stated),/,51.8
O=C(NCc1ccccc1)[C@@]1(CCS(=O)(=O)c2ccccc2)N=C(c2ccc(OCCCO)cc2)O[C@H]1c1ccccc1,-0.331,78.3*
COc1cc(C(=O)/C=C/Nc2ccccc2C(N)=O)cc(OC)c1OC,/,15.0
C[C@H]1CN([C@@H](C)CO)C(=O)c2cccc(NC(=O)Nc3ccc(F)cc3)c2O[C@@H]1CN(C)Cc1ccc(-c2ccccc2)cc1,0.182,58.5
CCOC(=O)c1sc(N(Cc2nc(-c3cccc(C)c3)oc2C)C(C)=O)c(C#N)c1C,/,19.2
C[C@H](CO)N1C[C@H](C)[C@H](CN(C)C(=O)Nc2cccc3ccccc23)Oc2ncc(-c3cc4ccccc4o3)cc2C1=O,0.483,115.3*
C=C1C(=O)O[C@H]2C1[C@H](OC(=O)/C(C)=C/CO)C/C(C)=C\CC[C@@]1(CO)OC21 (some centres not stated),0.098,41.8
C[C@H](CO)N1C[C@H](C)[C@H](CN(C)S(=O)(=O)c2ccc(F)cc2)Oc2ncc(-c3cccc(C(F)(F)F)c3)cc2C1=O,-0.0637,116.3*
C[C@@H]1CN([C@H](C)CO)C(=O)Cc2cc(NS(=O)(=O)c3ccc(F)cc3)ccc2O[C@H]1CN(C)Cc1ccc(-c2ccccc2)cc1,0.646,65.2
Cc1ccc2c(c1)c1nnc(SCCN3CCOCC3)nc1n2C,/,3.6
C[C@H](CO)N1C[C@H](C)[C@H](CN(C)Cc2ccc(Cl)c(Cl)c2)Oc2c(NC(=O)CCCCCC(=O)Nc3ccccc3N)cccc2C1=O,-0.0691,121.4*
Cc1nc2ccc(C(F)(F)F)cc2n1CCc1ccccc1,/,16.7
C[C@@H]1CN([C@@H](C)CO)C(=O)c2cccc(NC(=O)Nc3ccccc3)c2O[C@@H]1CN(C)Cc1ccc(Oc2ccccc2)cc1,0.255,86.8*
CCOC(Cn1c(SCC#N)nc2ccccc2c1=O)OCC,/,-4.2
CCN(CC)c1c(C#N)c(SCC(=O)c2cccs2)cc2c1CCCC2,0.646,91.7*
SMILES,YB-1 expr inh,ROS inducer
COc1ccc(CN(C)C[C@H]2OCCCC[C@@H](C)Oc3ccc(NS(=O)(=O)c4ccc(C)cc4)cc3C(=O)N([C@H](C)CO)C[C@@H]2C)cc1,-0.649,29.0
CCOc1ccc(NC(=O)CN2C(=O)C3(OCCCO3)c3ccccc32)cc1,/,-6.2
O=C(NCc1cc(F)cc2c1OCOC2)c1ccc2nonc2c1,/,-9.6
O=C(c1ccc2c(Cl)c3c(nc2c1)CCC3)N1CCCC1,/,21.2
C[C@H]1CN([C@@H](C)CO)C(=O)Cc2cc(NC(=O)NC3CCCCC3)ccc2O[C@H]1CN(C)S(=O)(=O)c1cn(C)cn1,0.171,14.3
CCC1(C)Cc2ccccc2-c2c1c(=O)n(-c1ccc(C)cc1)c1nncn21 (configuration not stated),/,-10.6
O=C(CSCc1cnn(-c2ccccc2)c1-n1cccc1)Nc1ccccc1Br,/,5.2
C[C@@H]1CN([C@@H](C)CO)C(=O)c2cccc(NC(=O)CCCCCC(=O)Nc3ccccc3N)c2O[C@H]1CN(C)CC1CCCCC1,-0.49,82.3*
Cc1cc(I)ccc1-n1[nH]c(C(F)(F)F)cc1=O,/,-8.6
C[C@H](CO)N1C[C@H](C)[C@H](CN(C)Cc2cccc(C(F)(F)F)c2)Oc2ncc(-c3cccc(C(F)(F)F)c3)cc2C1=O,0.606,160.5*
C[C@@H]1CN([C@H](C)CO)C(=O)c2cccc(NC(=O)Nc3ccccc3)c2O[C@@H]1CN(C)Cc1ccc(Cl)c(Cl)c1,-0.169,15.1
CC(C)NC(=O)Nc1ccc2c(c1)CC(=O)N([C@@H](C)CO)C[C@H](C)[C@@H](CN(C)C(=O)Nc1ccc(F)cc1)O2,-0.658,-14.6
COc1ccc(S(=O)(=O)Nc2cccc3c2O[C@@H](CN(C)Cc2ccc(Oc4ccccc4)cc2)[C@H](C)CN([C@@H](C)CO)C3=O)cc1,-0.00558,34.5
COCCOC(=O)N1C(=O)[C@@]2(c3cc(C#CC4=CCCCC4)ccc31)[C@H](C(N)=O)[C@H]1C(=O)O[C@H](c3ccccc3)[C@H](c3ccccc3)N1[C@@H]2c1ccccc1OCCO,-0.0333,138.2*
COc1ccc(S(=O)(=O)N2Cc3ccccc3CC2C(=O)N2CCCCC2)cc1 (configuration not stated),/,-10.6
COc1ccc(S(=O)(=O)Nc2ccc3c(c2)C(=O)N([C@H](C)CO)C[C@H](C)[C@@H](CN(C)Cc2ccc(Cl)c(Cl)c2)OCCCC[C@@H](C)O3)cc1,-0.828,151.0*
C[C@H]1CN([C@@H](C)CO)C(=O)Cc2cc(NC(=O)C3CCCCC3)ccc2O[C@@H]1CN(C)Cc1ccc2c(c1)OCO2,0.177,-3.3
COc1ccc(S(=O)(=O)N(C)C[C@H]2Oc3ccc(NS(=O)(=O)c4c(C)noc4C)cc3CC(=O)N([C@H](C)CO)C[C@H]2C)cc1,-0.26,7.9
O=C(O)CCN1C(=O)c2cc(Cl)c(Cl)cc2C1=O,/,-2.9
C[C@H]1CN([C@@H](C)CO)C(=O)c2cccc(NC(=O)Nc3ccccc3)c2O[C@@H]1CN(C)Cc1ccc(Oc2ccccc2)cc1,-0.342,25.6
C[C@H](CO)N1C[C@H](C)[C@@H](CN(C)Cc2ccc(C(=O)Nc3ccccc3N)cc2)Oc2c(NC(=O)Nc3ccccc3)cccc2C1=O,0.0436,46.2
COc1ccc(-c2noc(CSc3nnc(-c4ccccc4)n3C)n2)cc1,/,124.6*
COc1ccc(S(=O)(=O)Nc2ccc3c(c2)CC(=O)N([C@H](C)CO)C[C@@H](C)[C@@H](CN(C)C(=O)Nc2ccc4c(c2)OCO4)O3)cc1,-0.143,9.6
C[C@@H]1CN([C@H](C)CO)C(=O)Cc2cc(NS(=O)(=O)c3ccc(Cl)cc3)ccc2O[C@H]1CN(C)C(=O)Nc1ccc(F)cc1,0.145,-2.8
CC(=C1C(=O)c2ccccc2C1=O)N1CCC(Cc2ccccc2)CC1,/,-6.8
COc1ccc(-c2coc3c(C)c4oc(=O)c5c(c4cc23)CCCC5)cc1F,/,-9.5
CC1(C)CC(NC(=O)c2ccc(-n3cnnn3)cc2)CC(C)(C)N1,/,-2.5
CC1(C)CC(=O)c2cc3c(N)c(C(=O)Nc4ccccc4)sc3nc2C1,/,10.6
